Among the data in PubChem BioAssay AID1009 (NMMLSC, 2008) are inhibition values, retold here.

The structures appear in SMILES notation. Out of some 190,000 compounds screened, about 200 (0.11%) were called active. Rule as the data show it: active = inhibition above about 40%. Shown is part of a subset that was picked to be rich in actives.

For this assay, the target named is Induced myeloid leukemia cell differentiation protein Mcl-1 (Homo sapiens) (UniProt Q07820). Kind of assay: inhibitors of Bim peptide binding to Mcl-1, primary screen, biochemical, bead-based flow cytometry, multiplex (AID 1009).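 Also: 0% = no compound tracer wells and 100% = peptide blocker.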 The note with it: Bim peptide-Mcl-1 binding, at 10 µM, stronger effect = higher value.
Induced myeloid leukemia cell differentiation protein Mcl-1 (Homo sapiens), sequence (Q07820 whole entry, looked up): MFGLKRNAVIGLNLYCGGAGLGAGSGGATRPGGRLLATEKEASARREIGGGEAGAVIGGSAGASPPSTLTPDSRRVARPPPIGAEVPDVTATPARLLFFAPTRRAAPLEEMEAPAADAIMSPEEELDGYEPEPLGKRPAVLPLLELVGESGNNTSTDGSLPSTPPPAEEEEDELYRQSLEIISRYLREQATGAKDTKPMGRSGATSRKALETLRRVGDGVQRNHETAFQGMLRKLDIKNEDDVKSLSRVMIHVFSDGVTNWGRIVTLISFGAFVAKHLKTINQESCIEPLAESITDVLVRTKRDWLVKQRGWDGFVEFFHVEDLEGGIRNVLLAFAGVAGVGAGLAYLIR
For `COc1ccc(N(CC(=O)Nc2ccc(C)cc2C)S(=O)(=O)c2ccccc2[N+](=O)[O-])c(OC)c1`, the inhibition was 4% (inactive).

Regarding `c1ccc2sc(NN=C3CCCC3)nc2c1`, the inhibition was 0% (inactive).

`Cc1ccc(OCC(=O)NNC(=S)NCc2ccccc2)cc1`: the inhibition is 0% (inactive).

As to `COCCNC(=O)COc1ccccc1C`, the inhibition is 2% (inactive).

For the compound `Cc1ccc(S(=O)(=O)Cc2cc(-c3ccc(Cl)cc3)no2)cc1`, the inhibition was 0% (inactive).

Consider `O=c1cc(CO)oc(C(Nc2cccc([N+](=O)[O-])c2)c2ccccn2)c1O` (stereo not drawn), for which the inhibition was -4% (inactive).

In the case of `Cc1ccc(-c2ccc(/C=C(\C#N)C(N)=S)o2)c([N+](=O)[O-])c1`, the inhibition is 0% (inactive).

As to `CCO[C@H]1OC(C(=O)N2CCCCCCC2)=C[C@@H](c2ccc(C(F)(F)F)cc2)[C@@H]1CCCO`, the inhibition was -4% (inactive).

For `CCc1[nH]nc(C(=O)N2CCCC(CNS(=O)(=O)c3cccs3)C2)c1C` (stereo not drawn), the inhibition was 0% (inactive).

`CCOC(=O)c1ccc(NNC(C)=O)c([N+](=O)[O-])c1`: the inhibition is -1% (inactive).

As to `O=C(NC(=S)NC1CCSC1=O)c1ccccc1F` (stereo not drawn), the inhibition was 0% (inactive).

For the compound `COCC1CCCN(Cc2cn[nH]c2-c2cc3ccccc3o2)C1` (stereo not drawn), the inhibition was -3% (inactive).

Consider `O=C(N/N=C/c1cc([N+](=O)[O-])ccc1O)/C(=C\c1cccs1)NC(=O)c1ccccc1`, for which the inhibition is 0% (inactive).

Take `Cc1ccc(-c2ccc(/C=N/NC(=O)CN3CCOCC3)o2)cc1[N+](=O)[O-]`: the inhibition is -1% (inactive).

`CCOC(=O)c1cc2c(nc1NC(=S)Nc1ccccc1)CC(C)(CC)OC2` (stereo not drawn): the inhibition is -5% (inactive).

As for `O=C(NCc1ccc(F)cc1)C(c1ccccc1)N(C(=O)c1csnn1)C1CC1` (stereo not drawn), the inhibition was -1% (inactive).

Consider `CC1(C)CC(=O)C(CC(=O)N2CCC(Cc3ccccc3)CC2)C(=O)C1`, for which the inhibition was 1% (inactive).

On to `O=C(CCN1C(=O)/C(=C/c2cccs2)SC1=S)NNC(=O)c1cccc(O)c1`, for which the inhibition is 0% (inactive).

For the compound `COc1ccc(CN(C)C(=S)Nc2ccc(Cl)cc2Cl)cc1`, the inhibition was 1% (inactive).

Take `O=C(Nc1nnc(-c2ccco2)o1)c1ccc(S(=O)(=O)N2CCOCC2)cc1`: the inhibition was 0% (inactive).

For `Cc1cc(NC(=O)CSCc2ccccc2C)no1`, the inhibition was 0% (inactive).

For `O=C(NCCCN1CCOCC1)c1ccc(N2CCCC2)c([N+](=O)[O-])c1`, the inhibition was 0% (inactive).

For `C/C(=N/OC(=O)c1c(-c2c(F)cccc2Cl)noc1C)c1cnccn1`, the inhibition is -2% (inactive).

For `CCC(=O)N1c2ccccc2NC2=C(C(=O)CCC2)C1c1ccco1` (stereo not drawn), the inhibition was 0% (inactive).

Turning to `O=C(CCN1C(=O)c2ccccc2C1=O)C1=NN[C@@H]2C(=O)N(c3ccc(F)cc3)C(=O)[C@H]12`, the inhibition was -3% (inactive).

`O=C(COc1nc2ccccc2nc1N1CCOCC1)NCC(F)(F)F`: the inhibition was -3% (inactive).

Take `Cc1ccc(C(=O)O)cc1N1C(=O)CCCC1=O`: the inhibition is 0% (inactive).

Take `CCCCn1nc(C(=O)OCC(=O)Nc2sccc2C(N)=O)c2ccccc2c1=O`: the inhibition was -1% (inactive).

In the case of `O=C(Cn1c2[n+](c3ccc(C(F)(F)F)cc31)CCCCC2)Nc1c(F)cccc1F`, the inhibition is 2% (inactive).

Turning to `COc1cc(NC(=S)N2CCCC(C)C2)c(OC)cc1Cl` (stereo not drawn), the inhibition was -5% (inactive).

As for `COc1cc(NC(=O)COC(=O)c2cnc(C)cn2)c(C)cc1[N+](=O)[O-]`, the inhibition is 0% (inactive).

On to `C#CCOCCOCCOCCNc1nc(N2CCN(C(=O)[C@H](CCC(=O)O)n3cc(C(N)CO)nn3)CC2)nc(N2CCN(C(=O)[C@H](Cc3ccc(O)cc3)n3cc(C(N)[C@H](C)CC)nn3)CC2)n1` (stereo partly drawn), for which the inhibition was 0% (inactive).

In the case of `CN(C)C(=O)c1cccn(Cc2cccc(C(F)(F)F)c2)c1=O`, the inhibition was 0% (inactive).

As to `Cn1cc(Cl)c(C(=O)NNC(=S)Nc2cccc(Cl)c2)n1`, the inhibition was -1% (inactive).

As to `Cc1ccc(Cl)cc1NC(=O)c1ccccn1`, the inhibition was -2% (inactive).

In the case of `CN(C)c1ccc(/C=N\S(=O)(=O)c2ccccc2)cc1`, the inhibition was -6% (inactive).

For the compound `CCOC(=O)CN1CCC(c2ccccc2)CC1`, the inhibition was 2% (inactive).

With `CCOCC(=O)Nc1ncc(S(=O)(=O)c2ccc([N+](=O)[O-])cc2)s1`, the inhibition was 0% (inactive).

For `Cc1[nH]c2ccccc2c1/C=C(/C#N)C(=O)NC(C)C`, the inhibition is 0% (inactive).

In the case of `O=C(O)c1cccc(NC(=S)N/N=C/c2c[nH]c3ccccc23)c1`, the inhibition was -3% (inactive).

In the case of `CC(=O)N/N=C/c1cc2c(cc1[N+](=O)[O-])OCO2`, the inhibition was -2% (inactive).

On to `CN1CCN(CC#CCC2(O)c3ccccc3-c3ccccc32)CC1`, for which the inhibition is -1% (inactive).

With `CCc1c(SCCC(=O)O)nc2ccccc2c1C`, the inhibition was -1% (inactive).

`CCOc1cc(CNCc2ccccn2)ccc1OCC(=O)NC(C)(C)C`: the inhibition is -5% (inactive).

Take `CC1CCC(C(C)C)C(=O)/C1=C\c1ccc(NC(=O)CCC(=O)O)cc1` (stereo not drawn): the inhibition was 0% (inactive).

In the case of `Cc1ccc(OCC(=O)OC(C)CN(C)Cc2ccccc2)cc1` (stereo not drawn), the inhibition was 0% (inactive).

Turning to `CC(=O)Nc1ccc(NC(=S)NC(=O)c2ccc([N+](=O)[O-])c(C)c2)cc1`, the inhibition is 2% (inactive).

As for `CCOc1cccc(/C=C/c2ccc3ccccc3n2)c1OC(C)=O`, the inhibition is 0% (inactive).

As for `Cc1ccc(S(=O)(=O)NCC(=O)OCC(=O)N2CCc3ccccc32)cc1`, the inhibition was -6% (inactive).

Consider `Cc1cc(C)n2nc(SCC(=O)NC(=O)NCc3ccco3)nc2n1`, for which the inhibition was 0% (inactive).

For `Cn1c(CCC(=O)OCC(=O)NCc2ccccc2Cl)nc(=O)c2ccccc21`, the inhibition was -2% (inactive).

For the compound `COc1cc(C2OC(c3cc(OC)c(OC)c(OC)c3)C(C)C2C)cc(OC)c1OC` (stereo not drawn), the inhibition is 0% (inactive).

On to `CCCc1nc2c([nH]1)C(c1cccnc1)C(C#N)=C(N)O2` (stereo not drawn), for which the inhibition was -3% (inactive).

Consider `COc1ccc(-n2c(C)cc(C(=O)COC(=O)c3cc(OC)c(OC)cc3NC(=O)c3cccs3)c2C)cc1`, for which the inhibition was -5% (inactive).

In the case of `COc1ccc(NC(=S)Nc2ccc(S(N)(=O)=O)cc2)c(C)c1`, the inhibition is -2% (inactive).

In the case of `Cc1ccc2nc(C)cc(N/N=C/c3ccc(F)cc3)c2c1`, the inhibition is 0% (inactive).

`O=C(/C=C/c1ccccc1)Oc1coc(CSc2ncccn2)cc1=O`: the inhibition was 0% (inactive).

Regarding `O=C(NCCCN1CCOCC1)c1ccccc1NS(=O)(=O)c1ccc(F)cc1`, the inhibition was 3% (inactive).

Regarding `COc1ccc(CC2(CO)CCN(Cc3cnn(C)c3)CC2)cc1`, the inhibition was 8% (inactive).

Consider `CCCOc1ccc(Cn2ccnc2)cc1[N+](=O)[O-]`, for which the inhibition is -1% (inactive).

On to `COc1ccc([N+](=O)[O-])cc1NC(=O)CC1SC(=Nc2cccc(C)c2C)N(/N=C(\C)c2ccc(C)cc2)C1=O` (stereo not drawn), for which the inhibition was -1% (inactive).

For the compound `O=C(O)c1ccc2c3c(cccc13)C(=O)N(OS(=O)(=O)c1ccccc1)C2=O`, the inhibition was 1% (inactive).

On to `CN(CC(=O)NC1CCCC1)S(=O)(=O)c1cnc[nH]1`, for which the inhibition is -8% (inactive).
